Activity calls are given as the source filed them. Where a call stands in place of a potency, no number is given. Calls come from the whole dose curve; as a rule, active = well fitted curve in the direction sought with a large enough effect; inconclusive = small, poorly fitted or top-dose-only effect, or another doubt; inactive = no such curve, though single readings can be large or run the other way.
experiment: Validation qHTS assay for inhibitors of Activation Induced Cytidine Deaminase (AID): UDG Counterscreen signal (AID 1347427); details: biochemical UDG counterscreen, fluorescence signal; series mostly up to 115 µM
Source text: Assay Provider (PI) Patricia Gearhart Ph.D.
National Institute on Aging
National Institute of Health (NIH), Bethesda, MD
Assay Provider (PI) Rahul Kohli Ph.D.
Perelman School of Medicine
University of Pennsylvania, Philadelphia, PA
Activation-Induced Deaminase (AID) is a cytosine deaminase which converts cytosine into uracil within stretches of ssDNA. The presence of uracil in DNA initiates a cascade of mutagenic DNA repair to introduce point mutations and DNA double strand breaks. Specific targeting of AID to the immunoglobulin heavy chain loci (Igh) promotes mutagenesis in the antibody variable region for somatic hypermutation (SHM) or switch regions leading to class switch recombination (CSR). However, AID also plays a role in accumulating unnecessary mutations across the genome. Mis-targeting of AID results in the initiation of tumor development and leads to greater drug resistance among cancer cells when continually expressed. To identify an AID inhibitor, a small molecule library will be screened in collaboration with NCATS core facility at NIH. To confirm biological function, inhibitors will be examined in an in vitro murine B-cell activation assay and subsequent secondary validation screens. Top molecules will be further screened to identify inhibitory efficacy against a wild type primary splenocytes assay. Using these approaches, we hope to identify a small molecule with great efficacy and low toxicity for use as a molecular probe to further characterize AID's intricacies, or even as a therapeutic.
A FRET based analysis of cytosine deamination, was developed to identify potential inhibitors of AID catalytic activity. This screen has two signal output, Read 1 evaluates the AID inhibition response. The second readout (Read 2) evaluates UDG response and is uses as a counterscreen to exclude false positive inhibitors. Inhibition in AID and inactivity in the UDG signal is the desired outcome for this assay.
SEQUENCE No. (e.g., 1, 2, 3, etc.); […] (e.g., Cells, Incubation, Reagent, etc.); VALUE; DESCRIPTION
1a; Reagent; 3 uL; [4/3x] 1 uM AID/2.67 U/mL UDG
1b; Reagent; 3 uL; 2 U/mL UDG
1c; Reagent; 3 uL; 1 uM AID
2a; Compound; 46 nL; Follow-up plates (0.64 uM - 10 mM)
2b; Control; 46 nL; ATA ([…] - 10 mM)
3; Time; 10 min; incubation at room temperature
5; Time; 4 hr; incubation at room temperature
6; Reagent; 4 uL; [2x] 250 mM NaOH
7; Time; 15 sec; centrifuge at 1000 rpm
8; Time; 30 min; incubation at room temperature
9a; Detection; fluorescence (Read 1: AID); EnVision (PerkinElmer) plate reader, 540 excitation and 590 emission filters
9b; Detection; fluorescence (Read 2: UDG); EnVision (PerkinElmer) plate reader, 560 excitation and 665 emission filters
NOTES (numbers refer to sequence above)
1a; Reagents were dispensed in a medium-binding black solid-bottom Greiner plates (789176F) using a BioRptr liquid dispenser. Dispense 3 uL of [4/3x] 1 uM AID (provided by Kohli lab) and [4/3x] 2 U/mL UDG (NEB M0280L) into columns 1, 2, 5 to 48.
1b; Dispense 3 uL of [4/3x] 2 U/mL UDG into column 3.
1c; Dispense 3 uL of [4/3x] 1 uM AID into column 4.
2b; 10 mM Aurintricarboxylic Acid (Sigma A1895) (ATA, 8-point, n = 2, 1:2.5 dilution in column 2) double pin-transferred (Dip Factor = 2) using the Kalypsys (Wako USA) pintool equipped with a 1536 pinhead for a [final] range of 186 nM - 114 uM.
3; Room temperature incubation.
4; Dispense 1 uL of substrate mixture from the Kohli lab [4x] […] DJC20 and [4x] 250 nM DJC23 into columns 1 to 48 .
5; Room temperature incubation.
6; Dispense 4 uL of substrate mixture [2x] 250 mM NaOH into columns 1 to 48.
7; Centrifugation step to remove bubbles.
8; Room temperature incubation
9a; Fluorescence signal (column label AID) was read using the EnVision plate reader. Excitation filter = 540(8) nm, barcode = 311; Emission filter = 590(20) nm, barcode = 217; Mirror = D555, barcode = 405.
9b; Fluorescence signal (column label UDG) was read using the EnVision plate reader. […]

Q: With CCCCC[C@H](CC(=O)NO)C(=O)N[C@H](C(=O)N1CCC[C@H]1CO)C(C)C as the compound, how does the Potency read?
A: inactive

Q: With CCCn1c(=O)c2[nH]c(-c3ccc(S(=O)(=O)O)cc3)nc2n(CCC)c1=O as the compound, how does the Potency read?
A: inactive

Q: For N[C@@H](CCCC(=O)O)C(=O)O, which Potency is on record?
A: inactive

Q: For CCCCOc1cc(CC2CNC(=O)N2)ccc1OC (stereo not given), which Potency is on record?
A: inactive

Q: For COC1(C2=NCCN2)COc2ccccc2O1 (stereo not given), which Potency is on record?
A: inactive

Q: With C=CC1(C)CC(=O)C2(O)C(C)(O1)C(OC(C)=O)C(O)C1C(C)(C)CCC(O)C12C (stereo not given) as the compound, how does the Potency read?
A: inactive

Q: With NC(=O)c1cc[n+](CC2=C(C(=O)O)N3C(=O)[C@@H](NC(=O)[C@@H](c4ccccc4)S(=O)(=O)[O-])[C@H]3SC2)cc1 as the compound, how does the Potency read?
A: inactive

Q: For CCCCCCCC/C=C\CCCCCCCC(=O)NCCc1ccc(O)c(O)c1, which Potency is on record?
A: inactive

Q: Which Potency does the source give for COc1cc(C(O)CO)ccc1O (stereo not given) here?
A: inactive

Q: With O=c1[nH]ccc2c(O)cccc12 as the compound, how does the Potency read?
A: inactive

Q: With N#C/C(=C\c1ccc(O)c(O)c1)C(=O)NCCCNC(=O)/C(C#N)=C/c1ccc(O)c(O)c1 as the compound, how does the Potency read?
A: inactive

Q: Which Potency does the source give for CN1C2CCC1CC(OC(c1ccccc1)c1ccccc1)C2 (stereo not given) here?
A: inactive

Q: With Cc1nc2n(c(=O)c1CCN1CCC(c3noc4cc(F)ccc34)CC1)CCCC2O (stereo not given) as the compound, how does the Potency read?
A: inactive

Q: Which Potency does the source give for Cc1nc2c(OCc3ccccc3)cccn2c1CC#N here?
A: inactive

Q: Which Potency does the source give for CCC(=O)N1CCN(C(=O)c2ccccc2)CC1 here?
A: inactive

Q: For c1ccc2nc(C3=NCCN3)ccc2c1, which Potency is on record?
A: inactive

Q: With COc1cc(CC(=O)O)ccc1O as the compound, how does the Potency read?
A: inactive

Q: For O=c1[nH]c(=S)[nH]c(-c2ccccc2)c1Cc1c(O)ccc2ccccc12, which Potency is on record?
A: inactive

Q: Which Potency does the source give for OC1(c2ccc(Cl)cc2)CCN(Cc2c[nH]c3ccccc23)CC1 here?
A: inactive

Q: For Cn1c(=O)[nH]c2ncn(C)c2c1=O, which Potency is on record?
A: inactive

Q: For CN1CC(O)C(O)C(O)C1CO (stereo not given), which Potency is on record?
A: inactive

Q: Which Potency does the source give for Nc1ccc(N2C(=O)c3ccccc3C2=O)c(Cl)c1 here?
A: inactive

Q: With Cn1c(=O)c2[nH]c(C3CCCC3)nc2n(C)c1=O as the compound, how does the Potency read?
A: inactive

Q: For O=C(O)C1=CCCN(CCON=C(c2ccccc2)c2ccccc2)C1, which Potency is on record?
A: inactive

Q: For c1ccc(C(NCCNC(c2ccccc2)c2ccccc2)c2ccccc2)cc1, which Potency is on record?
A: inactive

Q: For NCCCNCCCCNCCCN, which Potency is on record?
A: inactive

Q: Which Potency does the source give for N#Cc1cc2nc(O)c(O)nc2cc1[N+](=O)[O-] here?
A: inactive

Q: With O=c1onc2cnc3ccccc3n12 as the compound, how does the Potency read?
A: inactive

Q: For CCN(CC)CCCCCCCCOC(=O)c1cc(OC)c(OC)c(OC)c1, which Potency is on record?
A: inactive

Q: Which Potency does the source give for CC(=O)O[C@H]1CC2(C)[C@@H](C[C@@H](O)[C@H]3[C@@]4(C)CC[C@@H](O)[C@@H](C)[C@@H]4CC[C@@]32C)C1=C(CCC=C(C)C)C(=O)O (stereo not given in full) here?
A: inactive

Q: For N[C@H](C(=O)O)[C@H]1C[C@@H]1C(=O)O, which Potency is on record?
A: inactive

Q: Which Potency does the source give for C#CC(N)CCC(=O)O (stereo not given) here?
A: inactive

Q: For Cc1cccc(C(=O)NCN2CCN(c3ccccc3C#N)CC2)c1, which Potency is on record?
A: inactive

Q: Which Potency does the source give for Nc1ncnc2c1c(-c1ccc(Oc3ccccc3)cc1)cn2C1CCCC1 here?
A: inactive

Q: For CC[n+]1c(/C=C/C=C2/N(C)c3ccccc3C2(C)C)sc2ccccc21, which Potency is on record?
A: inactive

Q: With Oc1ccc(Cn2cc[nH]c2=S)cc1 as the compound, how does the Potency read?
A: inactive

Q: Which Potency does the source give for CCn1c(=O)[nH]c2cc(Cl)c(Cl)cc21 here?
A: inactive

Q: Which Potency does the source give for CC(/C=C/c1cccc(Oc2ccc(F)cc2)c1)N(O)C(N)=O (stereo not given) here?
A: inactive

Q: Which Potency does the source give for CN1CCc2cc(Cl)c(O)cc2[C@@H](c2ccccc2)C1 here?
A: inactive

Q: For CNCCc1cnc(CCC(c2ccccc2)c2ccccc2)[nH]1, which Potency is on record?
A: inactive

From PubChem BioAssay (NCATS)
